This note sets out measurements from PubChem BioAssay AID372 (MTDP, 2006).

In all, about 100,000 compounds went through this assay and about 770 (0.77%) were called active. This is one part of a sample in which actives are shown more often than they occur. Cut-off read from the data, not from the text of the source: active = inhibition above about 50%; inactive = the rest.

For the assay, the target named is Gag-Pol polyprotein (Human immunodeficiency virus type 1 group M subtype B (isolate HXB2)) (UniProt P04585). Put plainly: RNase H inhibition, HIV 1 Gag Pol polyprotein, FRET biochemical assay, screening (AID 372). As to conditions: HIV-1 RT RNase H, FRET RNA/DNA substrate fluorescence; at 10 µM; stronger effect = higher value.
The inhibition is the share of the control response that was lost under treatment. In the case of `O=C1NC(=O)N(Cc2ccco2)C(=O)/C1=C\c1cn(Cc2ccccc2)c2ccccc12`, the inhibition was 23% (inactive).
With `Cc1cc(C)cc(N2C(=O)NC(=O)/C(=C\c3cccn3-c3ccccc3)C2=O)c1`, the inhibition was 28% (inactive).
Regarding `O=C1NC(=O)N(Cc2ccccc2)C(=O)/C1=C/c1ccc(O)c(O)c1`, the inhibition was 11% (inactive).
To `C=CCN1C(=O)NC(=O)/C(=C/c2ccc(-c3cc([N+](=O)[O-])ccc3Cl)o2)C1=O` belongs 22% (inactive).
To `Oc1c(I)cc(I)cc1CN1CCN(c2ccccc2F)CC1` belongs 8% (inactive).
The value for `O=c1c2ccccc2nc(-c2ccccn2)n1-c1ccc(Cl)cc1` was 4% (inactive); that for `COc1cc(C)c(C=C(C#N)C#N)cc1C` was 50% (active).
On to `Cc1c(-c2ccc(C=C3C(=O)NC(=S)NC3=O)o2)ccc([N+](=O)[O-])c1C`, for which the inhibition was 43% (inactive).
As to `O=C1NC(=O)C(=Cc2cn(-c3ccccc3)nc2-c2ccc(F)cc2)C(=O)N1`, the inhibition is 53% (active).
The value for `Cc1cc(OCc2ccc(Cl)cc2)c2c3c(c(=O)oc2c1)CCC3` was 3% (inactive).
As for `Cc1cc([N+](=O)[O-])c(C)cc1-c1ccc(C=C2C(=O)NC(=O)NC2=O)o1`, the inhibition is 16% (inactive).
Take `Cc1cc(-c2ccc(C=C3C(=O)NC(=S)NC3=O)o2)c(C)c([N+](=O)[O-])c1`: the inhibition is 27% (inactive).
Take `N/C(=N\[N+](=O)[O-])N/N=C\c1ccc(-c2ccc([N+](=O)[O-])cc2)o1`: the inhibition is 28% (inactive).
Take `Cc1cc(C=C2C(=O)NC(=O)NC2=O)c(C)n1-c1ccc(Br)cc1`: the inhibition is 9% (inactive).
On to `O=C(COc1ccc2ccccc2c1)N1CCN(Cc2ccc([N+](=O)[O-])cc2)CC1`, for which the inhibition is 13% (inactive).
For the molecule `O=C(COc1ccc([N+](=O)[O-])cc1)Nc1ccc(Br)cc1C(=O)c1ccccc1`, the inhibition was 49% (inactive).
To `COc1ccc(Br)cc1CN1CCN(C(=O)COc2ccc(Cl)cc2)CC1` belongs 52% (active).
The value for `CN1C(=O)C(=Cc2ccc(-c3cccc([N+](=O)[O-])c3)o2)C(=O)N(C)C1=S` was 21% (inactive); that for `CCOC(=O)C1=C(C)OC(N)=C(C(=O)OCCOC)C12C(=O)Nc1ccccc12` (stereo unspecified) was 0% (inactive).
To `O=C(COc1ccccc1)Nc1ccc(Cl)cc1C(=O)c1ccccc1` belongs 37% (inactive).
As to `COc1cc(/C=C(\C)[N+](=O)[O-])cc(OC)c1OC`, the inhibition was 4% (inactive).
`O=C1NC(=S)NC(=O)C1=Cc1ccc(-c2ccc(C(=O)O)c(Cl)c2)o1`: the inhibition was 17% (inactive).
For the molecule `Cc1cccc(-n2c(/C=C3\C(=O)Nc4ccccc43)nc3ccc(I)cc3c2=O)c1`, the inhibition is 15% (inactive).
`O=[N+]([O-])c1ccc(N2CCCC2)c(F)c1Br`: the inhibition was 34% (inactive).
For the molecule `O=C(COc1ccc2ccccc2c1)N1CCN(Cc2ccc(F)cc2)CC1`, the inhibition is 0% (inactive).
The value for `O=C1NC(=S)NC(=O)C1=Cc1ccc(-c2ccc(C(=O)O)cc2)o1` was 14% (inactive); that for `O=C1NC(=O)N(Cc2ccco2)C(=O)/C1=C\c1ccc(-c2cccc([N+](=O)[O-])c2)o1` was 57% (active).
`O=C1NC(=S)N(c2ccccc2)C(=O)/C1=C/c1ccco1`: the inhibition is 36% (inactive).
With `CC(=O)OC1CCC2(C)C(=CCC3C4C/C(=C\c5ccc([N+](=O)[O-])cc5)C(=O)C4(C)CCC32)C1` (stereo unspecified), the inhibition is 9% (inactive).
Regarding `C=CCOC(=O)C1=C(C)OC(N)=C(C(=O)OCC)C12C(=O)Nc1ccccc12` (stereo unspecified), the inhibition is 2% (inactive).
With `O=C(COc1ccc2ccccc2c1)N1CCN(Cc2ccccc2[N+](=O)[O-])CC1`, the inhibition is 50% (active).
In the case of `C=CCN1C(=O)NC(=O)/C(=C/c2ccc(O)c(O)c2)C1=O`, the inhibition is 60% (active).
As for `O=c1c2ccccc2nc(-c2ccc(Cl)cc2Cl)n1-c1nccs1`, the inhibition is 6% (inactive).
As for `O=Cc1cn(Cc2c(Cl)cccc2Cl)c2ccccc12`, the inhibition is 34% (inactive).
Take `N/C(=N\[N+](=O)[O-])N/N=C\c1ccc(-c2ccc(Cl)c([N+](=O)[O-])c2)o1`: the inhibition was 56% (active).
With `CCN1C(=O)/C(=C/c2cccn2C)C(=O)NC1=S`, the inhibition is 51% (active).
For the molecule `CN1C(=O)C(Cc2c[nH]c3ccccc23)C(=O)N(C)C1=O`, the inhibition is 0% (inactive).
Turning to `COc1ccc(CN2CCN(CCO)CC2)c(OC)c1`, the inhibition was 9% (inactive).
The value for `CSc1ccc(CN2CCN(c3ccccc3C)CC2)cc1` was 7% (inactive); that for `CC12CCC3C(CC=C4CC(O)CCC43C)C1C/C(=C\c1ccc(F)cc1)C2=O` (stereo unspecified) was 11% (inactive).
The value for `CSc1ccc(C2C(C#N)=C(N)Oc3c2c(=O)oc2ccccc32)cc1` (stereo unspecified) was 7% (inactive).
As for `C/C(=C\c1ccc(Cl)cc1Cl)[N+](=O)[O-]`, the inhibition is 51% (active).
For the molecule `Cc1ccc(-c2ccc(C=C3C(=O)NC(=S)NC3=O)o2)c(Br)c1`, the inhibition was 36% (inactive).
Take `Cc1ccc(C2c3c(c4ccccc4oc3=O)Oc3c2c(=O)oc2ccccc32)cc1`: the inhibition was 11% (inactive).
The value for `Cc1c(-c2ccc(C=C3C(=O)NC(=O)NC3=O)o2)ccc([N+](=O)[O-])c1C` was 18% (inactive); that for `Cn1cccc1/C=C1/C(=O)NC(=S)N(c2ccc(Cl)cc2)C1=O` was 41% (inactive).
To `Cc1ccccc1CN1CCN(C(=O)COc2ccc3ccccc3c2)CC1` belongs 42% (inactive); to `O=C1NC(=S)NC(=O)C1=Cc1ccc(-c2ccc(Br)c(Cl)c2)o1`, 54% (active).
The value for `FC(F)(F)c1ccc(CN2CCN(c3cccc(Cl)c3)CC2)cc1` was 12% (inactive).
As to `O=C(Nc1ccc(Cl)cc1C(=O)c1ccccc1)c1ccc([N+](=O)[O-])cc1`, the inhibition is 16% (inactive).
To `Clc1ccc(N2CCN(CCc3ccccc3)CC2)cc1` belongs 14% (inactive).
